Assay [1] is described as follows: circadian clock period modulators, cell-based, LOPAC library, luminescence reporter (AID 2774).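 Further: values are relative to mean of DMSO wells on each plate.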 Particulars: circadian reporter cells, at 7 µM, actives lie on both sides.
Assay [2] has as its system Hepatitis C virus NS3 helicase. The assay can be described thus: HCV NS3 helicase inhibitors, primary screen, biochemical, fluorescence polarization, LOPAC1280 library (AID 687035; in the data active means inhibition above about 37%). Particulars: Purified HCV NS3 helicase, Cy5-dT15 ssDNA binding fluorescence polarization; stronger effect = higher value; concentration not given here.
Assay [3] in a line: Cy5 fluorescence quenching or enhancement artefacts, artefact control for HCV NS3 helicase inhibitor project, biochemical, LOPAC1280 (AID 687037). To be noted: Cy5-DNA-NS3h complex fluorescence interference counterscreen. On the technique in general: The purpose of a counterscreen is to sort out artefacts and off-target activity.
A short description of assay [4]: sensitizers of A549 cells to miR-34 induction, primary screen, imaging, A549 dox-inducible miR-34, nuclei and caspase counts (AID 1347080;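 active means compounds whose cell count with miR-34 switched on is under 0.7 times the count with it off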). To be noted: A549 miR-34 inducible, Hoechst nuclei count, 48 h.
A short description of assay [5]: viability rescue of complex I mutant cybrids, primary screen, cell-based, galactose medium, ATP luminescence (AID 1645843;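 active means z-score of at least 1.8 in each of two replicates, scored against plate mean and spread of sample wells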;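 further: positive z means more ATP and so rescue of galactose-driven cybrid death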). Particulars: complex I mutant cybrid cells, 72 h, stronger effect = higher value.
The nature of assay [6]: liver-stage malaria parasite growth inhibition, primary screen, cell-based, HepG2, luciferase luminescence, HepG2 viability (AID 624349; in the data active means parasite load remaining mostly below about 12%, no sharp cut-off; inactive means mostly above about 10%;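 further: 100% = mean of DMSO negative control wells on the same plate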). To be noted: P. berghei liver stage in HepG2, luciferase luminescence, concentration not given here; parasite load remaining: stronger effect = lower value; viability: measured here: HepG2 viability without parasites.
The target of assay [7] is ATP-dependent translocase ABCB1 (Homo sapiens) (UniProt P08183). Nature of the assay: MDR1 (ABCB1) efflux transporter inhibition, cell-based (AID 377; in the data active means fluorescence slope change above about 50%). To be noted: MDR1-expressing cells, fluorescent substrate accumulation slope; stronger effect = higher value; concentration not given here.
A short description of assay [8]: hESC survival regulators, cell-based (AID 493140).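 Further: cells exposed to compounds for four days before counting.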 Particulars: human embryonic stem cell survival screen; stronger effect = higher value.
[9] abbreviates: stronger effect = lower value, cell number ratio, induced over uninduced.
[10] abbreviates: measured here: relative caspase fold change +Dox/-Dox.
[11] abbreviates: measured here: total cells with miR-34 induction, stronger effect = lower value.
The mark [12] stands for this setting: measured here: total cells without miR-34 induction.

Each structure is given as a SMILES string. Where “and” joins values, the source holds several entries; their conditions need not be identical. Equal entries are not always repeated. Results filed as inconclusive are left out. Calls of active or inactive are those of the source. Unless noted, how the calls were made is not given here.

Results on 9 compounds are retold here after PubChem BioAssay.

Chain of ATP-dependent translocase ABCB1 (Homo sapiens) (P08183 whole entry, looked up): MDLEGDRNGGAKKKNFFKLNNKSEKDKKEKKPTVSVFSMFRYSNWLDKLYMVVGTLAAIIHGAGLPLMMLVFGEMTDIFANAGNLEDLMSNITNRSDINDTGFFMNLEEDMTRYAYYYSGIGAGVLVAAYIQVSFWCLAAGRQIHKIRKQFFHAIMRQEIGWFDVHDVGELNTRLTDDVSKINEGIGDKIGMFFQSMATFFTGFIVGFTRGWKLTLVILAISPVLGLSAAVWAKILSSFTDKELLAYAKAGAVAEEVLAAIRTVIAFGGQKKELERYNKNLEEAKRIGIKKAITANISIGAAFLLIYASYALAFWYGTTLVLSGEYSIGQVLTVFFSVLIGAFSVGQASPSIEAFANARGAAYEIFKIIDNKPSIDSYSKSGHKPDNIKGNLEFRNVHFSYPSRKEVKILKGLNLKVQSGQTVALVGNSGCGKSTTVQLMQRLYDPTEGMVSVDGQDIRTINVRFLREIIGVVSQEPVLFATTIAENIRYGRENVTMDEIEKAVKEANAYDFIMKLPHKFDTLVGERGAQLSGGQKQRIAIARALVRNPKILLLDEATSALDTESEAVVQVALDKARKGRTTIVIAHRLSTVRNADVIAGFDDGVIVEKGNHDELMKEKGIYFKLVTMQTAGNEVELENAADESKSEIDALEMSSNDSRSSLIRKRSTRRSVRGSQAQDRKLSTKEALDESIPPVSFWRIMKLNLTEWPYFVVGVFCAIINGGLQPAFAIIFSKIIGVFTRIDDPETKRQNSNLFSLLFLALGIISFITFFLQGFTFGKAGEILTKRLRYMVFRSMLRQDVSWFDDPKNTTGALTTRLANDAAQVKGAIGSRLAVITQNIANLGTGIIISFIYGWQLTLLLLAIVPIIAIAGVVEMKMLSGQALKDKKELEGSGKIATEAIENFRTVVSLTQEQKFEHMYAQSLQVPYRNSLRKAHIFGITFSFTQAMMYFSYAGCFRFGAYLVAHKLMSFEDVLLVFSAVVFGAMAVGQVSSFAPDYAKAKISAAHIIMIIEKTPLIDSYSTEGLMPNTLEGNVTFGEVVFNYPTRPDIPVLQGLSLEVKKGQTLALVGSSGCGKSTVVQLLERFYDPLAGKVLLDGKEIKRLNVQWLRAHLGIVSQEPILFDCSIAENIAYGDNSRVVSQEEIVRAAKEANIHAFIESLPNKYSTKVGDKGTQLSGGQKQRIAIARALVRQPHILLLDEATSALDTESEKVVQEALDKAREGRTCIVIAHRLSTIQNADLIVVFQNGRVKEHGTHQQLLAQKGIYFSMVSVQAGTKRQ

A word on the inhibition: it is the drop in the measured response relative to a control, in per cent. As to `Oc1ccc(Cn2cc[nH]c2=S)cc1`, in assay [1], the period change was 0.16 h (inactive). Moreover, the inhibition in assay [2] is -4% (inactive). For the same compound, the fluorescence ratio (interference) in assay [3] was 1 (inactive). The fold change in assay [4] (setting [9]) was 0.942 (inactive); in assay [4] (setting [10]), 1.11. In addition, the cell count came to 9950 in assay [4] (setting [11]) and 10600 in assay [4] (setting [12]). Besides, the z-score in assay [5] was 0.15 (inactive).

Regarding `N.N.N.N.N.N.N.N.N.N.N.N.N.N.O.O.[Cl-].[Cl-].[Cl-].[Cl-].[Cl-].[Cl-].[Ru+4].[Ru+5].[Ru+5]`, in assay [1], the period change was 0.18 h (inactive). Besides, in assay [2], the inhibition is -98% (inactive). Further, the fluorescence ratio (interference) in assay [3] is 0 (active). In addition, the results for the fold change in assay [4] (setting [9]) and in assay [4] (setting [10]) were 1.03 (inactive) and 0.871, respectively. Further, the cell count in assay [4] (setting [11]) stood at 10700; in assay [4] (setting [12]), 10400. Moreover, the z-score in assay [5] was -0.735 (inactive).

On to `Cc1nc(N=Nc2cc(S(=O)(=O)O)c3cc([N+](=O)[O-])cc(S(=O)(=O)O)c3c2)c(COP(=O)(O)O)c(C=O)c1O`, for which the period change in assay [1] is -0.275 h (inactive). The inhibition in assay [2] is 58% (active). Further, the fluorescence ratio (interference) in assay [3] was 0.8 (active). For the same compound, the fold change was 1.02 (inactive) in assay [4] (setting [9]) and 1.61 in assay [4] (setting [10]). Besides, the cell count in assay [4] (setting [11]) was determined as 10500; in assay [4] (setting [12]), 10300. For the same compound, the z-score in assay [5] was 1.9 (active).

One may read the viability as a read-out of living cells in per cent, often relative to untreated cells. For the compound `CCC[C@@H]1C[C@@H](C(=O)N[C@@H]([C@H]2O[C@H](SC)[C@H](O)[C@@H](O)[C@@H]2O)[C@@H](C)O)N(C)C1`, the parasite load remaining in assay [6] was 53.4% (inactive) and 46.6% (inactive). Moreover, the viability in assay [6] was 129% and 47.8%. Also, the fold change is 0.982 (inactive) and 0.853 (inactive) in assay [4] (setting [9]); 0.967 and 1.36 in assay [4] (setting [10]). For the same compound, the cell count in assay [4] (setting [11]) was 11000 and 8020; in assay [4] (setting [12]), 11200 and 9400. The z-score in assay [5] is 1.21 (inactive).

Turning to `Cn1c(-c2ccc3c(c2)OCO3)cc(=O)c2ccccc21`, the fluorescence slope change in assay [7] was 6.8% (inactive). Also, the survival in assay [8] was 4.17 (inactive). Further, the parasite load remaining in assay [6] was 95.4% (inactive). Besides, the viability in assay [6] is 95.4%. For the same compound, the fold change in assay [4] (setting [9]) was 0.89 (inactive); in assay [4] (setting [10]), 1.11. Also, the figures for the cell count in assay [4] (setting [11]) and in assay [4] (setting [12]) were 8470 and 9520, respectively.

As to `Cc1ccc2c(c1)C(N1CCN(C)CC1)=Nc1cccnc1N2`, the period change in assay [1] is 0.2 h (inactive). In addition, the inhibition in assay [2] is -2% (inactive). In addition, the fluorescence ratio (interference) in assay [3] is 1 (inactive). For the same compound, the fold change in assay [4] (setting [9]) was 1 (inactive); in assay [4] (setting [10]), 1.15. The cell count in assay [4] (setting [11]) was 8670; in assay [4] (setting [12]), 8630. Further, the z-score in assay [5] is 0.01 (inactive).

Turning to `N#C/C(=C\c1ccc(O)c(O)c1)C(=O)c1ccc(O)c(O)c1`, in assay [1], the period change is -0.055 h (inactive). Besides, in assay [2], the inhibition is 100% (active). For the same compound, the fluorescence ratio (interference) in assay [3] was 1 (inactive). Moreover, the figures for the fold change in assay [4] (setting [9]) and in assay [4] (setting [10]) were 0.979 (inactive) and 1.26, respectively. The results for the cell count in assay [4] (setting [11]) and in assay [4] (setting [12]) were 9140 and 9340, respectively. Besides, the z-score in assay [5] was -0.355 (inactive).

As for `NC(N)=[N+]1CCc2ccccc2C1`, the period change in assay [1] is -0.15 h (inactive). The inhibition in assay [2] is -1% (inactive). Further, the fluorescence ratio (interference) in assay [3] is 1.1 (inactive). Also, the fold change in assay [4] (setting [9]) is 1.01 (inactive); in assay [4] (setting [10]), 1.06. Further, the results for the cell count in assay [4] (setting [11]) and in assay [4] (setting [12]) were 8570 and 8500, respectively. The z-score in assay [5] was -0.075 (inactive).

`CC[C@@]1([C@@H]2O[C@@H]([C@H]3O[C@@](O)(CO)[C@H](C)C[C@@H]3C)C[C@@H]2C)CC[C@H]([C@]2(C)CC[C@]3(C[C@H](O)[C@@H](C)[C@@H]([C@@H](C)[C@@H](OC)C(C)C(=O)O)O3)O2)O1` (some centres undefined): the fluorescence slope change in assay [7] is 168% (active). For the same compound, in assay [8], the survival is 0.417 (inactive). In addition, the fold change was 1.05 (inactive) in assay [4] (setting [9]) and 1.84 in assay [4] (setting [10]). Also, the results for the cell count in assay [4] (setting [11]) and in assay [4] (setting [12]) were 1810 and 1730, respectively.
